Results reported in PubChem BioAssay (NCI).
About 83,000 compounds went through this panel and 20% of them were active in at least one assay; those are over-represented in the sample as a whole.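 Results are percent growth after 48 hours of single-concentration exposure. 100 means growth as in untreated cells, lower positive values show inhibition; negative values down to -100 show cell death.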 The source made the active and inactive calls. Rule for the calls: active = growth percent below 10; inactive = the rest.

Experiments:
Assay in all cases: NCI-60 one-dose screen, 48 h (100 = growth as untreated, 0 = no growth, -100 = all killed)
Conditions in all cases: 10 µM unless noted
HCT-15 colon = system: HCT-15 colon
HT29 colon = system: HT29 colon
SNB-75 CNS = system: SNB-75 CNS
SNB-19 CNS = system: SNB-19 CNS
U251 CNS = system: U251 CNS
PC-3 prostate = system: PC-3 prostate
SK-MEL-5 melanoma = system: SK-MEL-5 melanoma
UACC-62 melanoma = system: UACC-62 melanoma
LOX IMVI melanoma = system: LOX IMVI melanoma
SK-MEL-28 melanoma = system: SK-MEL-28 melanoma
SK-MEL-2 melanoma = system: SK-MEL-2 melanoma
EKVX NSCLC = system: EKVX NSCLC
SN12C renal = system: SN12C renal
UO-31 renal = system: UO-31 renal
TK-10 renal = system: TK-10 renal
ACHN renal = system: ACHN renal
CAKI-1 renal = system: CAKI-1 renal
A498 renal = system: A498 renal
CCRF-CEM leukemia = system: CCRF-CEM leukemia
MOLT-4 leukemia = system: MOLT-4 leukemia

Measured: growth

O=C(CCN1C(=O)/C(=C/c2ccc(O)cc2)SC1=S)Nc1ccccc1
inactive: HCT-15 colon 90.8% | HT29 colon 118% | SNB-75 CNS 89.3% | SNB-19 CNS 91.4% | U251 CNS 92.7% | PC-3 prostate 90.5% | SK-MEL-5 melanoma 101% | UACC-62 melanoma 81.6% | LOX IMVI melanoma 97.6% | SK-MEL-28 melanoma 97.3% | SK-MEL-2 melanoma 111% | EKVX NSCLC 100% | SN12C renal 87.6% | UO-31 renal 67% | TK-10 renal 102% | ACHN renal 92% | CAKI-1 renal 97.1% | A498 renal 97.8% | CCRF-CEM leukemia 72.2% | MOLT-4 leukemia 85.5%

COc1nc2ccccc2cc1-c1nc2c(cnn2-c2ccccc2)c(=O)[nH]1
inactive: HCT-15 colon 24.8% | SNB-75 CNS 28.2% | SNB-19 CNS 42.1% | U251 CNS 37.8% | PC-3 prostate 41.2% | SK-MEL-5 melanoma 41.7% | UACC-62 melanoma 36.3% | LOX IMVI melanoma 35% | SK-MEL-28 melanoma 56.7% | SK-MEL-2 melanoma 12.9% | EKVX NSCLC 58.5% | SN12C renal 65.8% | UO-31 renal 40.2% | TK-10 renal 72% | ACHN renal 57.6% | CAKI-1 renal 42.1% | A498 renal 18.9% | CCRF-CEM leukemia 21.1% | MOLT-4 leukemia 40.4%
active: HT29 colon 9.45%

COc1ccc2nc(NC(=O)c3cccnc3Nc3ccc(S(N)(=O)=O)cc3)sc2c1
inactive: HCT-15 colon 94.2% | HT29 colon 106% | SNB-75 CNS 74.6% | SNB-19 CNS 99.4% | U251 CNS 97.4% | PC-3 prostate 71.6% | SK-MEL-5 melanoma 89.4% | UACC-62 melanoma 82.5% | LOX IMVI melanoma 100% | SK-MEL-28 melanoma 116% | SK-MEL-2 melanoma 103% | EKVX NSCLC 92% | SN12C renal 110% | UO-31 renal 126% | TK-10 renal 99% | ACHN renal 90% | CAKI-1 renal 76.1% | A498 renal 93.5% | CCRF-CEM leukemia 59.3% | MOLT-4 leukemia 63.3%

NCCOc1ncccc1/C=C1\c2ccccc2-c2ccc(C(F)F)cc21
inactive: HCT-15 colon 28.8% | HT29 colon 48.9% | SNB-75 CNS 53.2% | SNB-19 CNS 40.4% | U251 CNS 35.9% | PC-3 prostate 50.9% | SK-MEL-5 melanoma 58.2% | UACC-62 melanoma 68.2% | LOX IMVI melanoma 12.3% | SK-MEL-28 melanoma 82% | SK-MEL-2 melanoma 115% | EKVX NSCLC 79.7% | SN12C renal 16.8% | UO-31 renal 31.1% | TK-10 renal 86.6% | CAKI-1 renal 35.5% | A498 renal 47.5%
active: ACHN renal 4.83% | CCRF-CEM leukemia 6.32% | MOLT-4 leukemia 2.92%

Nc1nc2ccccc2c2c(=O)c3cc(F)ccc3sc12
inactive: HCT-15 colon 98.6% | HT29 colon 99.8% | SNB-75 CNS 93.1% | SNB-19 CNS 101% | U251 CNS 105% | PC-3 prostate 103% | SK-MEL-5 melanoma 98.5% | UACC-62 melanoma 102% | LOX IMVI melanoma 99.6% | SK-MEL-28 melanoma 103% | SK-MEL-2 melanoma 110% | EKVX NSCLC 91.5% | SN12C renal 101% | UO-31 renal 91.3% | TK-10 renal 110% | ACHN renal 101% | CAKI-1 renal 107% | A498 renal 89.7% | CCRF-CEM leukemia 105% | MOLT-4 leukemia 101%

CCOC(=O)c1c(C)oc2ncnc(N3CCN(C(=O)COc4ccc(C(C)(C)C)cc4)CC3)c12
inactive: HCT-15 colon 79.8% | HT29 colon 90.2% | SNB-75 CNS 93.5% | SNB-19 CNS 85.4% | U251 CNS 89.5% | PC-3 prostate 59.3% | SK-MEL-5 melanoma 34.8% | UACC-62 melanoma 42.9% | LOX IMVI melanoma 75.5% | SK-MEL-28 melanoma 85.4% | SK-MEL-2 melanoma 93.7% | EKVX NSCLC 74% | SN12C renal 82.7% | UO-31 renal 48% | TK-10 renal 94.1% | ACHN renal 85.9% | CAKI-1 renal 84.3% | A498 renal 82% | CCRF-CEM leukemia 76.2% | MOLT-4 leukemia 59.1%

O=C(N/N=C/[C@H](O)[C@H](O)[C@H](O)CO)c1ccc(NC(=O)c2cccnc2)cc1
inactive: HCT-15 colon 106% | HT29 colon 104% | SNB-75 CNS 97.4% | SNB-19 CNS 97.7% | U251 CNS 105% | PC-3 prostate 96.3% | SK-MEL-5 melanoma 104% | UACC-62 melanoma 96.2% | LOX IMVI melanoma 99.1% | SK-MEL-28 melanoma 112% | SK-MEL-2 melanoma 118% | EKVX NSCLC 105% | SN12C renal 94.5% | UO-31 renal 83.7% | TK-10 renal 104% | ACHN renal 109% | CAKI-1 renal 94.1% | A498 renal 99.3% | CCRF-CEM leukemia 99.2% | MOLT-4 leukemia 109%

CCCCn1c(=O)c(-c2cc(-c3ccc(Cl)cc3)nc(-c3ccc(Cl)cc3)c2)cc2cc(Cl)ccc21
inactive: HCT-15 colon 97.8% | HT29 colon 101% | SNB-75 CNS 95.4% | SNB-19 CNS 96% | U251 CNS 105% | PC-3 prostate 98.4% | SK-MEL-5 melanoma 107% | UACC-62 melanoma 88.5% | LOX IMVI melanoma 99.9% | SK-MEL-28 melanoma 104% | SK-MEL-2 melanoma 120% | EKVX NSCLC 105% | SN12C renal 91.2% | UO-31 renal 88.4% | TK-10 renal 107% | ACHN renal 107% | CAKI-1 renal 94.3% | A498 renal 123% | CCRF-CEM leukemia 104% | MOLT-4 leukemia 104%

N#Cc1c(-c2ccc(Cl)cc2)nc(NCCO)[nH]c1=O
inactive: HCT-15 colon 102% | HT29 colon 106% | SNB-75 CNS 81% | SNB-19 CNS 102% | U251 CNS 98.7% | PC-3 prostate 92.4% | SK-MEL-5 melanoma 107% | UACC-62 melanoma 84.4% | LOX IMVI melanoma 97.3% | SK-MEL-28 melanoma 112% | SK-MEL-2 melanoma 94.4% | EKVX NSCLC 157% | SN12C renal 96.2% | UO-31 renal 74.5% | TK-10 renal 97.9% | ACHN renal 101% | CAKI-1 renal 94.2% | A498 renal 125% | CCRF-CEM leukemia 113% | MOLT-4 leukemia 99.5%

CC(=O)N1CCN(c2ccc(OCC3CO[C@](Cn4ccnc4)(c4ccc(Cl)cc4Cl)O3)cc2)CC1 (stereo not given in full)
inactive: HCT-15 colon 75% | HT29 colon 80.6% | SNB-75 CNS 79.6% | SNB-19 CNS 97.2% | U251 CNS 87.4% | PC-3 prostate 76.5% | SK-MEL-5 melanoma 14.5% | UACC-62 melanoma 57.2% | LOX IMVI melanoma 91.6% | SK-MEL-28 melanoma 106% | SK-MEL-2 melanoma 86.8% | EKVX NSCLC 87.9% | SN12C renal 84.2% | UO-31 renal 53.7% | TK-10 renal 101% | ACHN renal 92.5% | CAKI-1 renal 79.6% | A498 renal 86.4% | CCRF-CEM leukemia 75.2% | MOLT-4 leukemia 77.4%

COc1cc(C2CC(c3ccc(SC)cc3)=NN2C(C)=O)cc(OC)c1OC (stereo not given)
inactive: HCT-15 colon 47.5% | HT29 colon 21.9% | SNB-75 CNS 11.9% | SNB-19 CNS 74.3% | U251 CNS 62.7% | PC-3 prostate 58.3% | SK-MEL-5 melanoma 70.2% | UACC-62 melanoma 57.9% | LOX IMVI melanoma 62.3% | SK-MEL-28 melanoma 75.3% | SK-MEL-2 melanoma 65.5% | EKVX NSCLC 74.5% | SN12C renal 91.4% | UO-31 renal 71.2% | TK-10 renal 86.2% | ACHN renal 89.3% | CAKI-1 renal 65.5% | A498 renal 68.1% | CCRF-CEM leukemia 52.9% | MOLT-4 leukemia 43.2%

CCOC(=O)c1cn2ncnc(Oc3ccc(NC(=O)NCCN(CC)CC)c(Cl)c3)c2c1C
inactive: SNB-75 CNS 89.1% | SNB-19 CNS 83.2% | U251 CNS 65.2% | PC-3 prostate 66.1% | SK-MEL-5 melanoma 46.6% | SK-MEL-2 melanoma 112% | EKVX NSCLC 77.2% | SN12C renal 68.3% | UO-31 renal 57% | TK-10 renal 110% | ACHN renal 88.2% | CAKI-1 renal 68.8% | A498 renal 90.3% | CCRF-CEM leukemia 35.5% | MOLT-4 leukemia 49.2%
active: HCT-15 colon 3.71% | HT29 colon 5.37% | UACC-62 melanoma -8.89% | LOX IMVI melanoma -32.7% | SK-MEL-28 melanoma -77.4%
